GPT2 inhibitor – Primary qHTS assay for inhibitors of Glutamate pyruvate transaminase 2 (GPT2); Potency, µM (highest dose often 57.7 µM), inactives show top-dose activity change, negative = inhibition, usual class: inhibitors; actives 0.25% (n = 100,000); Recombinant GPT2, coupled pyruvate oxidase/HRP Amplex Red fluorescence; AID 1671188, 2021; Alanine aminotransferase 2 (Homo sapiens), Q8TD30; note: potency is the fitted concentration of half-maximal effect; nearly all actives have a fitted effect of over 60% in size
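Recombinant GPT2 (10ng/uL) with 250uM a-KG and 2mM L-alanine, 30 min at room temperature, in HEPES pH 7.5 buffer. Pyruvate detected by pyruvate oxidase/HRP/Amplex Red fluorescence after 30 min in the dark; AOA (50uM) as positive control.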
SNCA viab count – GF-AFC viability counterscreen for inhibitors of alpha-synuclein gene (SNCA) expression; HEK-293-SNCA-luc viability, GF-AFC fluorescence, 24 h; Potency, µM (titrated, usually from 57.1 µM), for the others: at the top dose activity change, negative = cytotoxicity, usual class: cytotoxic; actives 0.12% (n = 150,000);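 note: potency is the fitted concentration of half-maximal effect; 0% = DMSO-treated cells and -100% = medium-only wells without cells; nearly all actives have a fitted effect of over 30% in size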
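Cytotoxicity counterscreen: after 24 h compound treatment of genome-edited SNCA-luciferase HEK-293 cells, live-cell protease substrate GF-AFC read by fluorescence after 30 min; activity scaled between DMSO (0%) and medium-only (-100%), curves Hill-fitted.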
IP6K1 inh – Primary qHTS assay for small molecule inhibitors of Inositol hexaphosphate kinase 1 (IP6K1); Inositol hexakisphosphate kinase 1 (Homo sapiens), Q92551; IP6K1 kinase, ADP-Glo luminescence, 2 h; hits give low values; activity change, % (series mostly up to about 58 µM); actives 0.81% (n = 140,000); AID 1645851, 2021; in the data active = activity change below about -25%
Target sequence (Q92551 whole entry, looked up): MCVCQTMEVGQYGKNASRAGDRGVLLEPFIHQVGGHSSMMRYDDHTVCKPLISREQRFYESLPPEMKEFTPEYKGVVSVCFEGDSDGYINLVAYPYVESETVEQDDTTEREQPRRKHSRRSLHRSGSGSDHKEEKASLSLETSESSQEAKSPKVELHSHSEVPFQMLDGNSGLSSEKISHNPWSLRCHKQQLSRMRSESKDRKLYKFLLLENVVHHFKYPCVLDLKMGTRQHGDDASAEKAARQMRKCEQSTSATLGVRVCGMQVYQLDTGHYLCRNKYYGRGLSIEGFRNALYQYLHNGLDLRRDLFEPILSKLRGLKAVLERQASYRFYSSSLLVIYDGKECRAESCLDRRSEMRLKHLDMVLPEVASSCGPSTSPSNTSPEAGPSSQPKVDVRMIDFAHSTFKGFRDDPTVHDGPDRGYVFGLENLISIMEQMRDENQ
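ADP-Glo luminescence measures ADP made by human IP6K1 during a 2 h RT reaction with ATP/IP6 (mix at 1.3 mM/130 uM); top library doses 57.5 and 19.1 uM final.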
SNCA expr inh – Primary qHTS assay for inhibitors of alpha-synuclein gene (SNCA) expression; HEK-293 SNCA-luciferase knock-in, luminescence, 24 h; Potency, µM (highest dose often 57.2 µM), inactives show at the top dose activity change, negative = inhibition, most hits filed as inhibitors; actives 0.17% (n = 140,000); AID 1671194, 2021;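 note: potency is the fitted concentration of half-maximal effect; plate controls were DMSO cells for no effect and cell-free wells for full effect; nearly all actives have a fitted effect of over 45% in size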
IP6K1 conf – Confirmatory qHTS assay for small molecule inhibitors of Inositol hexaphosphate kinase 1 (IP6K1). shares compounds with IP6K1 inh. recombinant IP6K1 kinase, ADP-Glo luminescence, 2 h. Potency, µM (doses to about 49 µM), for inactives: at the highest dose activity change, negative = inhibition, hits mostly inhibitors. actives 13% (n = 1,200). AID 1645852, 2021; note: potency is the fitted concentration of half-maximal effect; nearly all actives have a fitted effect of over 65% in size
An asterisk follows results filed as active; i = inactive; u = inconclusive; x = not tested or not shown; [ ] = another dose, or the depositor's remark. Compounds with a hit are over-represented: about 0.9% of the library has one in this group of screens. Unless noted, calls come from the whole dose curve; as a rule, active = well fitted curve in the direction sought with a large enough effect; inconclusive = small, poorly fitted or top-dose-only effect, or another doubt; inactive = no such curve, though single readings can be large; an effect the other way counts as inactive or inconclusive. Unless noted, % is set by controls: 0 for no effect and ±100 for the full control effect.

SMILES | GPT2 inhibitor | SNCA viab count | IP6K1 inh | SNCA expr inh | IP6K1 conf
CCc1ocnc1C(=O)N1C[C@H]2OC(=O)N(CCCN3CCOCC3)[C@H]2C1 | 2% | 7% | -72* | 15% | -11%
C#Cc1cccc(Nc2ncnc3cc(OCCOC)c(OCCO)cc23)c1 | i | u | x | u | x
O=C(Nc1cccc2ccccc12)O[C@@H]1CO[C@H]2[C@@H]1OC[C@@H]2NC(=S)Nc1ccc(Cl)cc1 | i | -10% | 2 | u | x
CC(C)CN1CCCC(c2nc3ccc(F)cc3c(=O)[nH]2)C1 (centres undefined) | 4%[88.5 µM] | -24%[87.6 µM] | 5 | u | x
COc1ccc(CCC(=O)NCc2ccc3c(c2)CCN3C(=O)c2ccc(Cl)cc2)cc1 | x | u | -28* | 1% | 9%
COc1ccc(NC(=O)N2CCc3c(C(=O)NCCCN(C)C)cccc32)cc1 | -3% | 4% | -7 | u | x
Cc1ccc(CCNC(=O)c2nn(C)c3c2CSc2ccccc2-3)cc1 | x | 8% | -29* | 10% | -18%
Cc1cccc(Oc2nc3c(c(=O)n(C)c(=O)n3C)n2C)c1 | x | 8% | -27* | 11% | -18%
NC(=O)c1cc(S(=O)(=O)NCc2cccc(Br)c2)cs1 | x | -2% | -30* | -22% | -15%
CC(=O)N1CCCC(C(=O)N2CCCC2c2nc3ccncc3[nH]2)C1 (centres undefined) | i | -5%[87.6 µM] | 2 | 6%[87.6 µM] | x
O=C(c1ccc(C(F)(F)F)cc1)N1CCN(c2ccc3nnc(C4CC4)n3n2)CC1 | x | x | 4 | x | x
Cc1ccc(NC(=O)C(=O)NCC(c2ccc3c(c2)OCO3)N2CCN(C)CC2)cc1C (centres undefined) | x | 1% | -27* | u | -10%
COc1ccc(N2CC3CCC(C2)N3Cc2cccs2)cc1 | u | 4% | 0 | 8% | x
COCC(=O)Nc1ccc(-c2c(C(C)C)nn(-c3cccc(F)c3)c2OC(C)=O)cc1 | u | -14% | 2 | 5% | x
O=C(NCCN1CCOCC1)c1cc(-c2ccc(Cl)cc2Cl)c2nncn2n1 | i | -5%[12.5 µM] | 23 | -3% | x
Fc1ccc(Nc2nc(-c3cccc(Cl)c3)c3c(n2)-c2ccccc2OC3)c(F)c1 | x | 5% | -27* | 5% | -7%
O=S(=O)(NCC1CN(CC2CC2)CC12CCCCC2)c1cccnc1 (centres undefined) | i | 5% | 3 | 4% | x
CN(Cc1cccs1)c1nc(-c2ccccc2C(F)(F)F)nc2ccccc12 | x | x | x | x | 8%
COc1ccc(-c2nc3c(c(SCC(=O)Nc4cccc(O)c4)n2)Cc2c(CO)cnc(C)c2O3)cc1 | x | -22% | -29* | -8% | -3%
Cc1cc(F)c(C(=O)Nc2cccc(-c3nncn3C(C)C)n2)cc1-n1cnc(C2CC2)c1 | i | u | -35* | x | u
Cc1cccc(NC(=O)c2ccc3c(c2)N(C)C2CCCCN2C3=O)c1 (centres undefined) | 1% | 12%[12.5 µM] | 5 | 56% | x
CC1=C(C(=O)OC(C)C)C(c2cccc([N+](=O)[O-])c2)C(C(=O)OC2CN(C(c3ccccc3)c3ccccc3)C2)=C(N)N1 (centres undefined) | -12% | -10%[23.9 µM] | 1 | -41%[25.6 µM] | 0%
Cc1cc(C)c2oc(-c3ccc(C)c(NC(=O)/C=C/c4ccco4)c3)nc2c1 | x | -4% | -36* | 33% | u
CCOC(=O)c1ccc(NC(=O)CC2C(=O)N(c3ccc(F)cc3)C(=O)N2Cc2ccc3c(c2)OCO3)cc1 (centres undefined) | x | -12% | 1 | -23% | x
O=C(Cc1cccc(Cl)c1)NC1CCN(Cc2cccc(-c3cccs3)c2)CC1 | -3% | -5%[12.5 µM] | -5 | -12% | x
SMILES | GPT2 inhibitor | SNCA viab count | IP6K1 inh | SNCA expr inh | IP6K1 conf
COCC(=O)N1CCCN(c2ccc3nnc(C)n3n2)CC1 | x | x | 3 | x | x
CCc1ccc(CNC(=O)C2CCCN(S(=O)(=O)c3ccc4c(ccn4C)c3)C2)cc1 (centres undefined) | x | 4% | -26* | -23% | -4%
CN(Cc1ccccc1)C(=O)C[C@@H]1CCNC[C@@H]1Cc1cc(CC2CCCCC2)on1 | -2%[88.5 µM] | -30%[87.6 µM] | 4 | u | x
COc1ccc(CNC(=O)CSc2ncc3c(n2)-c2cc(Cl)ccc2N(Cc2ccccc2)S3(=O)=O)cc1 | x | 4% | -27* | 25% | 9%
O=C(Nc1cc(Cl)ccc1Cl)c1cc(S(=O)(=O)N2CCCc3ccccc32)ccc1F | x | 13% | -30* | 42% | -8%
C#CCNC(=O)C1CCN(c2nccc(Nc3ccc(C)cc3)n2)CC1 | i | -13%[12.5 µM] | -8 | 56%[87.6 µM] | x
Cc1ccc(N2CC(NC(=O)c3ccco3)CC2=O)cc1C (centres undefined) | x | -2% | -25* | 0% | -10%
Cc1cccc(-c2noc([C@@H]3C[C@@H](O)CN3C3CCOCC3)n2)c1 | i | -2%[87.6 µM] | 19 | 161%[87.6 µM] | x
O=C(NCC1Cn2cccc2C(=O)N1Cc1cccnc1)c1n[nH]c(=O)c2ccccc12 (centres undefined) | i | -8% | 8 | 15% | x
O=C(NCc1ccc(F)cc1F)C1CCN(Cc2ccccc2-c2cccnc2)CC1 | 1% | 6%[12.5 µM] | 8 | 15% | x
CN(C)c1ccc2nc3ccc(=[N+](C)C)cc-3sc2c1 | u | u | -30* | 56%[25.6 µM] | 15µM*
CCc1nc(C)sc1C(=O)N1CCCC(c2[nH]ncc2-c2ccccc2)C1 (centres undefined) | -23%[11.5 µM] | -15% | -30* | -9% | -19%
COc1ccc(CC(=O)NCc2ccc3c(c2)CCN3C(=O)c2ccc(Cl)cc2)cc1 | x | 4% | -12 | -3% | x
COc1ccc(-c2nc(CSCC(=O)N3CCN(c4cccc(C)c4C)CC3)c(C)o2)cc1OC | x | u | -26* | -15% | -8%
COc1cccc(-c2ccc(NC(=O)C3=C(C(=O)O)CCC3)c(F)c2)c1 | -6% | -10% | -27* | 105% | u
CCCCCCCCCCCCCCCCCC(=O)O | i | -3%[23.9 µM] | -7 | -41%[25.6 µM] | x
Cc1ccc(C(=O)N2CCCC2c2nc(CCOCc3ccccc3)no2)s1 (centres undefined) | i | 0% | -17 | -4% | x
COc1ccc(NC(=O)C(=O)NCC2(c3ccccc3)CCCC2)c(OC)c1 | x | 4% | -27* | 0% | -2%
COc1ccc(OC)c(CNC(=O)c2nn(C)c3c2CSc2ccccc2-3)c1 | x | 11% | 35 | -6% | x
